From PubChem BioAssay (NCI) come the findings set out here.

This is part of a sample that, as a whole, favours compounds with a hit. Of some 83,000 tested, about 20% had one in any assay.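 Assay: single dose, 48 h. Readout: percent growth (0 = no net growth; negative = cell death). Active: <10.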 Calls of active or inactive are those of the source.

The test system of the experiment is MDA-MB-435 melanoma. Description: NCI-60 one-dose screen, 48 h (100 = growth as untreated, 0 = no growth, -100 = all killed). The note with it: 10 µM unless noted. The method, then:
Growth inhibition of the MDA-MB-435 human Melanoma tumor cell line is measured as a screen for anti-cancer activity. Cells are grown in 96 well plates and exposed to the test compound for 48 hours. Compounds are tested at a single concentration, which is 10^-5 M for most compounds. The reported endpoint is percent growth (GI% or GIPRCNT), where numbers from 0 - 100% represent growth inhibition, and numbers from -100% - 0 represent cell death. For example, a value of 40 represents 60% growth inhibition. A value of 0 means no net growth occurred over the course of the experiment. A value of -40 indicates 40% of cells at the beginning of the experiment died by the end of the experiment. A value of -100 means all cells are dead at the end of the experiment.
NCI-60 Human Tumor Cell Lines Screen was performed using the standard one-dose NCI protocol, which is described in more detail at https://dtp.cancer.gov/discovery_development/nci-60/default.htm.
Compounds with GIPRCNT values below 10 were considered active. Activity score was based on GIPRCNT using the following formula: […]
Score is 0 for GIPRCNT values of 100 or above, 50 for GIPRCNT values of 0, and 100 for GIPRCNT values of -100.
`Cc1ccc(NC(=O)c2ccc(CN3CCN(C)CC3)c(I)c2)cc1Oc1ccc(-c2[nH]nc3ncnc(N)c23)cc1`: the growth was -67.5% (active).
On to `CN(C)CCn1c2ccc(N)cc2c2nc3ccccc3nc21`, for which the growth was 38.4% (inactive).
To `Cc1cc(O)c2c(c1)C(=O)C(c1c(C)cc3c(c1O)C(=O)C=CC3=O)=CC2=O` belongs 96.5% (inactive).
The value for `Nc1c(C(=O)c2ccccc2)sc2nc(-c3cnccn3)cc(-c3cccs3)c12` was 98.9% (inactive); that for `O=C1Nc2ccc(Br)cc2/C1=N\c1nnc(-c2ccc(Cl)cc2)o1` was -20.7% (active); that for `C#CCOc1ccc(C(Nc2ccc(Cl)cc2)c2nnnn2C2CCCCC2)cc1` (stereo not given) was 98% (inactive).
To `Cn1c2ccccc2c2c3c(c4c5ccc(Br)cc5oc4c21)C(=O)N(O)C3=O` belongs 88.5% (inactive).
Turning to `O=c1cc(-c2ccccc2)nc2sc(-c3c[nH]c4ccc(Br)cc34)nn12`, the growth is 101% (inactive).
To `CCN1C(=O)N(CC)C2C1NN=C1SC(c3ccccc3)=CC(=O)N12` (stereo not given) belongs -33.3% (active).
The value for `COc1ccc([C@H]2[C@H](O)C(=O)N2c2cc(OC)c(OC)c(OC)c2)cc1O` was -13.1% (active); that for `C=CCn1c(SCC(=O)Nc2cccc(C(=O)/C=C/c3cc(OC)c(OC)c(OC)c3)c2)nc2ccccc2c1=O` was 21.7% (inactive).
For `O=c1oc2ccc(-c3ccc(F)cc3F)cc2c(=O)n1-c1ccc(F)c(F)c1`, the growth is 3.43% (active).
To `CCn1c2ccc(/C=N/OCCCN(C)C)cc2c2cc(/C=N/OCCCN(C)C)ccc21` belongs -48.9% (active); to `CCCCOc1ccc(S(=O)(=O)N2CCN(c3nccc(N4CCOCC4)n3)CC2)cc1`, 14.5% (inactive); to `CCc1ccc(NC(=O)N[C@@H](Cc2cccc(F)c2)C(=O)N[C@@H]2C(=O)N3CCC[C@H]3C(=O)N3CCCC[C@H]3C(=O)N[C@@H](CO)C(=O)N3C[C@H](C)C[C@H]3C(=O)O[C@H]2C)c(F)c1`, 20.3% (inactive).
Turning to `Cc1nn(-c2ccccc2)cc1/C=N/Nc1nc(Nc2ccccc2)nc(Nc2ccc(S(N)(=O)=O)cc2)n1`, the growth is -31.8% (active).
The value for `N#Cc1c(NC(=O)c2ccc(F)c(Cl)c2)sc2c1CCC(=O)C2` was -39.5% (active); that for `CC(C)=CCc1c(O)c(CC=C(C)C)c2c(c1O)C(=O)C1=C[C@@H]3C[C@H]4C(C)(C)O[C@@](C/C=C(\C)C(=O)O)(C3=O)[C@@]14O2` was -5.58% (active); that for `CCOC(=O)c1c(NCC(=O)Nc2cccc([N+](=O)[O-])c2)sc2c1CCCC2` was -91.5% (active).
The value for `COc1ccc(-c2cc(-c3cccc4ccccc34)n3c(n2)nc2ccccc23)cc1` was 53.4% (inactive); that for `COc1ccc(-c2nnc(/N=C3/C(=O)Nc4ccc(Br)cc43)o2)cc1` was 94.7% (inactive); that for `Oc1ccc(-c2nnc(SCc3ccc(O)c4ncccc34)o2)cc1` was 12.3% (inactive).
To `CC(=O)C1=NN(c2ccc(Cl)cc2)C(=O)CN1C` belongs 103% (inactive).
In the case of `COc1ccc(-c2ccnc3c(C#N)c(Nc4ccccc4)nn23)cc1OC`, the growth is 103% (inactive).
For the compound `CC(C)=CCC[C@](C)(O)[C@H]1CC[C@]2(C)[C@@H]1CC[C@@H]1[C@@]3(C)CCC(NC(=O)c4ccccc4C(=O)O)C(C)(C)[C@@H]3CC[C@]12C` (stereo not given in full), the growth was 51.2% (inactive).
With `COc1ccc([C@@H]2[C@@H](O)C(=O)N2c2cc(OC)c(OC)c(OC)c2)cc1`, the growth was -28.6% (active).
In the case of `CN(C)c1ncc(/C=C2\SC(=S)N(Cc3ccccc3Cl)C2=O)s1`, the growth was 103% (inactive).
As for `CN(C)C(=O)C1=NC(CO)C(=O)N(c2ccc(Cl)cc2)N1` (stereo not given), the growth is 106% (inactive).
Take `Cc1cc(=O)n2nc(-c3c[nH]c4ccccc34)sc2n1`: the growth is 103% (inactive).
To `O=C(COc1ccc(C2SCC(=O)N2c2ccc(F)cc2)cc1)c1ccccc1` (stereo not given) belongs 103% (inactive); to `CCOc1ccc2nc(NC(=O)Nc3ccccc3C)sc2c1`, -11.1% (active); to `CCCC(=O)NC(c1cccnc1)c1cc(C(C)=O)c2cccnc2c1O` (stereo not given), 34.5% (inactive).
The value for `COc1cc2c3c(n(CCCNC4CCCCC4)c(=O)c2cc1OC)-c1cc2c(cc1C3=O)OCO2` was 102% (inactive); that for `O=C(CN1C(=O)S/C(=C\c2ccccc2)C1=O)Nc1ccc(C(=O)/C=C/c2cc3ccccc3nc2Cl)cc1` was 82.9% (inactive).
As to `NCCN1CCN(c2nc(-c3ccccc3)nc3nc(-c4ccccc4)oc23)CC1`, the growth is -77.6% (active).
Consider `O=S(=O)(NCCCNc1nccc(-n2cnc3ccccc32)n1)c1ccc(F)cc1`, for which the growth was 64.6% (inactive).
In the case of `O=C(COc1ccc(C2SCC(=O)N2c2ccccc2)cc1)c1ccccc1` (stereo not given), the growth is 103% (inactive).
Take `C=C(C)[C@@H]1CC[C@]2(C(=O)NCCCN(CCC#N)CCC#N)CC[C@]3(C)[C@H](CC[C@@H]4[C@@]5(C)CCC(=O)C(C)(C)[C@@H]5CC[C@]43C)[C@@H]12`: the growth is 101% (inactive).
The value for `COc1ccc(Cn2cc3c(c2-c2ccccc2)CCCc2cnoc2-3)cc1` was -11.2% (active); that for `CCN1C(=O)N(CC)C2SC(N/N=C/c3ccccc3)=NC21` (stereo not given) was -10.2% (active).
